Laboratory results taken from PubChem BioAssay (NCATS).
Inconclusive results are not listed. Entries that show only a call come without a potency. The source made the active and inactive calls. Calls follow the shape of the dose curve; as a rule, active = well fitted cell-killing curve with a large enough effect; inconclusive = small, poorly fitted or top-dose-only effect, or effect the other way; inactive = no such curve, though single readings can be large or run the other way.

What was measured:
[1] = Quantitative High-Throughput drug screen in 47 multiple myeloma cell lines against the NCATS MIPE library collection: AMO1_DSMZ cell viability assay (AID 1918927; also: nearly all actives have a fitted effect of over 30% in size); conditions: AMO1 myeloma cells viability, CellTiter-Glo ATP luminescence, 48 h; series mostly up to 45.8 µM
How it was run: (§1)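 Approved and investigational drugs from MIPE 4.0 were added by pin tool to 500 cells per well. After 48 hours at 37C, ATP-based CellTiter-Glo luminescence indicated remaining viability.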

[2] = Quantitative High-Throughput drug screen in 47 multiple myeloma cell lines against the NCATS MIPE library collection: ARD_JJKsccE7 cell viability assay (AID 1918929); conditions: ARD myeloma cell line viability, CellTiter-Glo, 48 h; series mostly up to 45.8 µM
How it was run: as §1

[3] = Quantitative High-Throughput drug screen in 47 multiple myeloma cell lines against the NCATS MIPE library collection: EJM_DSMZ cell viability assay (AID 1918926; also: nearly all actives have a fitted effect of over 30% in size); conditions: EJM myeloma cell viability, CellTiter-Glo ATP, 48 h; series mostly up to 45.8 µM
How it was run: as §1

[4] = Quantitative High-Throughput drug screen in 47 multiple myeloma cell lines against the NCATS MIPE library collection: ARP1_JJKsccF8 cell viability assay (AID 1918928; also: nearly all actives have a fitted effect of over 40% in size); conditions: ARP1 myeloma cells viability, CellTiter-Glo ATP, 48 h; series mostly up to 45.8 µM
How it was run: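 ATP readout (CellTiter-Glo), 48 h drug incubation, 37 °C/5% CO2, 500 cells per well; normalisation to DMSO (100%) and media-only (0%) controls.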

[5] = Quantitative High-Throughput drug screen in 47 multiple myeloma cell lines against the NCATS MIPE library collection: Karpas620_DSMZ cell viability assay (AID 1918959); conditions: Karpas620 myeloma viability, CellTiter-Glo ATP luminescence, 48 h; series mostly up to 45.8 µM; also: nearly all actives have a fitted effect of over 30% in size
How it was run: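 Inhibition of cell viability is measured here. Each line was plated at 500 cells per well, treated with MIPE 4.0 drugs, kept 48 hours at 37C, then assayed for ATP content by CellTiter-Glo luminescence.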

[6] = Quantitative High-Throughput drug screen in 47 multiple myeloma cell lines against the NCATS MIPE library collection: Delta47_JCRB cell viability assay (AID 1918925; also: nearly all actives have a fitted effect of over 45% in size); conditions: Delta47 myeloma viability, CellTiter-Glo ATP, 48 h; series mostly up to 45.8 µM
How it was run: as §1
Potency is read from the fitted curve at half-maximal effect.

| SMILES | Potency [1] | Potency [2] | Potency [3] | Potency [4] | Potency [5] | Potency [6] |
| --- | --- | --- | --- | --- | --- | --- |
| CC(C)(C)c1[nH]cnc1C=c1[nH]c(=O)c(=Cc2ccccc2)[nH]c1=O | inactive | inactive | – | – | – | – |
| Oc1ccc(C=Cc2cc(O)cc(O)c2)cc1 | inactive | inactive | inactive | 13.2 µM (active) | inactive | – |
| COc1c(C)c2c(c(O)c1CC=C(C)CCC(=O)O)C(=O)OC2 | 0.935 µM (active) | – | – | 6.62 µM (active) | inactive | – |
| COc1cc(N2CCN(C)CC2)ccc1Nc1nc(N)c(C(=O)c2c(Cl)cccc2Cl)s1 | 18.7 µM (active) | – | 23.5 µM (active) | – | – | – |
| CCNC(=O)[C@H]1O[C@@H](n2cnc3c(N)nc(NCCc4ccc(CCC(=O)O)cc4)nc32)[C@H](O)[C@H]1O | 0.105 µM (active) | inactive | 0.0332 µM (active) | – | inactive | – |
| COc1cc([C@H]2Oc3cc([C@H]4Oc5cc(O)cc(O)c5C(=O)[C@H]4O)ccc3O[C@H]2CO)ccc1O | – | inactive | 14.8 µM (active) | – | inactive | – |
| CC(C)CN(C[C@H](O)[C@H](Cc1ccccc1)NC(=O)O[C@H]1CCOC1)S(=O)(=O)c1ccc(N)cc1 | inactive | – | – | – | inactive | – |
| Oc1cc(O)cc(C=Cc2ccc(O)c(O)c2)c1 | 11.8 µM (active) | 9.35 µM (active) | 20.9 µM (active) | – | 5.26 µM (active) | – |
| CN1CCC[C@H]1CCO[C@](C)(c1ccccc1)c1ccc(Cl)cc1 | – | inactive | – | inactive | – | 13.2 µM (active) |
| CCCCC(C=O)NC(=O)C(CC(C)C)NC(=O)OCc1ccccc1 (stereo not drawn) | inactive | inactive | – | – | inactive | – |
| Nc1nc(Cl)nc2c1ncn2[C@@H]1O[C@H](CO)[C@@H](O)[C@H]1F | 0.0418 µM (active) | 0.418 µM (active) | – | 2.35 µM (active) | 0.469 µM (active) | – |
| COc1ccc2ccc(=O)oc2c1CC=C(C)C | 13.2 µM (active) | – | 1.48 µM (active) | 8.33 µM (active) | 16.6 µM (active) | – |
| O=C(O)C1=CO[C@@H](O[C@@H]2O[C@H](CO)[C@H](O)[C@H](O)[C@H]2O)[C@@H]2C(CO)=CC[C@H]12 | inactive | inactive | 5.9 µM (active) | inactive | – | – |
| COc1cc2c(cc1OC)[C@@H]1Cc3ccc(OC)c(OC)c3CN1CC2 | inactive | inactive | 10.5 µM (active) | 13.2 µM (active) | inactive | – |
